The source of these data is PubChem BioAssay.

The assay can be described thus: small-molecule binders of probe aInhba, primary screen, biochemical, small-molecule microarray, 635/667 nm fluorescence (AID 1148).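 Further: score merges 667nm spot fluorescence with signal-to-noise for antibody binding to printed compounds.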 Particulars: higher = more signal.
On to `CC(CCN1CCCc2nc(C)c(C)cc21)=NOC(C)CN1CCCCc2nc(C)c(C)cc21` (stereo unspecified), for which the composite z-score was 0.0074. In the case of `CCN1C(=O)[C@@H]2[C@H]3C(=CC[C@@H]2C1=O)C1(OCCCO1)[C@H]1O[C@H]1[C@H]3O` it was 0.0513. The result for `Cc1ccc(S(=O)(=O)N[C@@H]2COC(=O)[C@@H](C)COC(=O)CC=C[C@H]2C)cc1` reads 0.0633; that for `COC(=O)C1=C(C)N(Cc2ccccc2)[C@]23O[C@](C(=O)OC)(C(=O)N2[C@@H]1c1ccccc1)C(C(=O)OC)=C3C(=O)OC`, 0.095; that for `CC(C)CON=C1C[C@@H](O)[C@@H](O)[C@@H]2[C@@H]3C(=O)N(c4ccc(F)cc4F)C(=O)[C@@H]3CC[C@H]12`, -0.243. For `CCOC(=O)CCN1C(=O)[C@H]2[C@H]3[C@H](O)[C@H](O)CC(=NOCC(C)C)[C@H]3CC[C@H]2C1=O`, the composite z-score is -0.159. `CC(C)=CCCC(C)=CCON=C1C[C@@H](O)[C@@H](O)[C@@H]2[C@@H]3C(=O)N(C(C)(C)C)C(=O)[C@@H]3CC[C@H]12` came in with a composite z-score of 0.0442. The result for `C[C@H]1CC[C@H]2C(=O)O[C@H](COc3ccc(C(C)(C)C)cc3)CN2[C@@H]1c1ccc(Br)cc1` reads -0.0021. `COC(=O)CC=C[C@@H](C)[C@@H](C=NO[C@@H]1O[C@H](COC(C)=O)[C@@H](OC(C)=O)[C@H](OC(C)=O)[C@H]1OC(C)=O)NS(=O)(=O)c1ccc(C)cc1` registered a composite z-score of 0.0086. Regarding `CCOC(=O)[C@H](CC(C)C)NC(=O)CCC1CC(OC(=O)NCc2cccc3ccccc23)CC2(CCCC(COC(=O)NCc3ccncc3)O2)O1` (stereo partly specified), the composite z-score amounted to 0.0074. In the case of `CC(CCN1CCCc2nc(C)c(C)cc21)=NO[C@@H](C)c1cc(-c2c(C)cc(C)cc2C)no1` it was 0.111. Molecule `O=C1[C@H]2[C@H]3[C@H](O)[C@H](O)CC(=NO[C@@H]4O[C@H](CO)[C@@H](O)[C@H](O)[C@H]4O)[C@H]3CC[C@H]2C(=O)N1c1cccc(Oc2ccccc2)c1` registered a composite z-score of -0.0846. In the case of `CCOC(=O)NN=C1C[C@@H](O)[C@@H](O)[C@@H]2[C@@H]3C(=O)N(c4ccc(F)cc4F)C(=O)[C@@H]3CC[C@@H]12` it was -0.016. In the case of `C[C@H]1CC[C@H]2C(=O)OC(CO)CN2[C@@H]1c1ccc(Br)cc1` (stereo partly specified) it was -0.253. In the case of `Cn1c(=O)n2n(c1=O)[C@H]1[C@H](O)[C@@H]3O[C@@H]3C(=NOCc3ccccc3)[C@H]1CC2` it was -0.183; in that of `O=c1n(-c2ccccc2)c(=O)n2n1CC[C@@H]1C(=NOCc3ccccc3)[C@H]3O[C@H]3[C@@H](O)[C@@H]12`, -0.0695.

On to `C[C@@H]1CC[C@H]2C(=O)O[C@@H](Cc3ccccc3)CN2[C@H]1c1ccc(Br)cc1`, for which the composite z-score is -0.133.

`CO[C@H]1COC(=O)[C@@H](C)COC(=O)[C@H](C)NC(=O)CC=C[C@H]1C` gave a composite z-score of -0.176. In the case of `CO[C@H]1COC(=O)CC=C[C@H](C)[C@@H](OC)COC(=O)[C@@H](C)COC(=O)CC=C[C@@H]1C` it was -0.331; in that of `COC(=O)CC=C[C@@H](C)[C@@H](C=NOCC[C@@H]1C=C[C@H](OC(C)=O)[C@@H](COC(C)=O)O1)NS(=O)(=O)c1ccc(C)cc1`, -0.0523; in that of `CCOC(=O)CCN1C(=O)[C@H]2[C@H]3[C@H](O)[C@H](O)CC(=NNC(=O)OCc4ccccc4)[C@@H]3CC[C@H]2C1=O`, -0.218. Consider `CC(C)=CCCC(C)=CCON=C1C[C@@H](O)[C@@H](O)[C@@H]2[C@@H]3C(=O)N(Cc4ccccc4)C(=O)[C@@H]3CC[C@@H]12`, for which the composite z-score was -0.157.

Regarding `C[C@@H](ON=C1[C@H]2CCn3c(=O)n(-c4ccccc4)c(=O)n3[C@H]2[C@H](O)[C@@H]2O[C@H]12)c1cn([C@@H]2COC[C@H]2O)nn1`, the composite z-score came to 0.0028. The result for `COc1cc(O)c(C(=O)C=Cc2ccc3c(c2)OCO3)c(OC)c1` reads -0.0332; that for `COC(=O)CC=C[C@@H](C)[C@@H](C=NO[C@H](C)c1cn([C@H](CO)Cc2ccccc2)nn1)NS(=O)(=O)c1ccc(C)cc1`, -0.0531; that for `COc1ccc(O[C@H]2C=C[C@@H](c3ccccc3)O[C@@H]2COC(=O)CCC(C)=NO[C@@H]2O[C@H](COC(C)=O)[C@@H](OC(C)=O)[C@H](OC(C)=O)[C@H]2OC(C)=O)cc1`, -0.106. `CCOC(=O)NN=C1C[C@@H](O)[C@@H](O)[C@@H]2[C@@H]3C(=O)N(Cc4ccc5c(c4)OCO5)C(=O)[C@@H]3CC[C@H]12` displayed a composite z-score of -0.128.

For the molecule `CCOC(=O)[C@H](CC(C)C)NC(=O)CCC1CC(OC(=O)NCc2cccc3ccccc23)CC2(CCCC(COC(=O)NCCC(C)C)O2)O1` (stereo partly specified), the composite z-score was -0.0736. The result for `CC(C)=CCCC(C)=CCON=C1C[C@@H](O)[C@@H](O)[C@@H]2[C@@H]3C(=O)N(C[C@@H]4CCCO4)C(=O)[C@@H]3CC[C@H]12` reads -0.162; that for `CC=CC1=C(CO)C(=O)[C@@H]2O[C@@H]2C1=O`, -0.128. As for `CO[C@H]1COC(=O)CCC[C@@H](C)[C@H](OC)COC(=O)[C@@H](C)NC(=O)CC=C[C@@H]1C`, the composite z-score is -0.152. `COc1ccc(O[C@H]2C=C[C@@H](c3ccccc3)O[C@@H]2COC(=O)CCC(C)=NOC[C@@H](O)[C@H]2O[C@@H]3OC(C)(C)O[C@@H]3[C@H]2O)cc1` returned a composite z-score of -0.0963.

The molecule `O=C(NN=C1C[C@@H](O)[C@@H](O)[C@@H]2[C@@H]3C(=O)N(Cc4ccccc4)C(=O)[C@@H]3CC[C@@H]12)OCc1ccccc1` had a composite z-score of -0.239. In the case of `CCOC(=O)[C@H](CC(C)C)NC(=O)CCC1CC(OC(=O)NCc2cccc3ccccc23)CC2(CCCC(COC(=O)NCCc3ccc(Cl)cc3)O2)O1` (stereo partly specified) it was -0.0987; in that of `CO[C@@H]1C=CCC(=O)N2CCC[C@H]2C(=O)OC[C@@H](C)C(=O)OC[C@H]1C`, -0.0762; in that of `CC(C)CON=C1C[C@@H](O)[C@@H](O)[C@@H]2[C@@H]3C(=O)N(C4CCCCC4)C(=O)[C@@H]3CC[C@H]12`, 0.125.
